# In all, about 50,000 compounds went through this assay and about 800 (1.6%) showed an effect of 50% or more. Many of the other results were omitted from the sample, so strong results are more common in it than they were.
# Target: Bcl-2-like protein 10 (Homo sapiens) (UniProt Q9HD36)
# Test: Phenotype converters, Bcl-B/TR3 peptide binding displacement, primary biochemical FP (AID 1240);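 further: 0% = Bcl-B with tracer peptide and DMSO and 100% = tracer peptide lacking Bcl-B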
# Details: GST-Bcl-B / FITC-TR3 peptide fluorescence polarization; stronger effect = higher value; compound at 3.75 mg/L
# Sequence of Bcl-2-like protein 10 (Homo sapiens) (Q9HD36 whole entry, looked up): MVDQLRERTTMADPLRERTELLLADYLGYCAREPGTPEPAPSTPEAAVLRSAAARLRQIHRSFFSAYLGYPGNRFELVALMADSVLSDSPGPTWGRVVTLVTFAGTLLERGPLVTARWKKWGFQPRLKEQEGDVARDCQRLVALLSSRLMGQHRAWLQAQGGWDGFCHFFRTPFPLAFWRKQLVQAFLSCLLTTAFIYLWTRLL
row,SMILES,displacement [%]
1,CCN(CC)c1ccc(/C=C2\C(=O)NC(=O)N(c3ccc(Br)c(C)c3)C2=O)o1,42.6
2,O=C1/C(=C/c2ccc(O)cc2)SC(=S)N1Cc1ccco1,-13.3
3,CN(C)/C=C1\C=C2C(=O)c3ccccc3N2C1=O,162
4,O=C1NC(=S)S/C1=C\c1cn(CCOc2ccccc2F)c2ccccc12,-62.3
5,O=c1[nH]c(O)c(C=Nc2ccc(F)c(F)c2)c(=O)[nH]1,166
6,Cc1ccc(-c2nn(-c3ccccc3)cc2/C=C(\C#N)C(N)=O)o1,61.7
7,Cc1ccc(C(=O)Nc2ccc(C(=O)O)cc2)cc1S(=O)(=O)NC1CCCCC1,-11.1
8,O=C(Nc1ccc2oc(-c3ccc(Cl)cc3Cl)nc2c1)c1ccc2c(c1)OCCO2,2.1
9,CN1C(=O)NC(=O)/C(=C/c2ccc(-c3ccc([N+](=O)[O-])cc3Cl)o2)C1=O,93.6
10,CCCOc1ccc(/C=C2N=C(/C=C/c3ccccc3)OC/2=O)cc1OC,166
11,COc1ccc(C2/C(=C(\O)c3ccc(Cl)cc3)C(=O)C(=O)N2c2cccnc2)c(OC)c1 (stereo not drawn),-7.1
12,CC(=O)Oc1ccc(/C=C2\C=C(c3ccc(C)cc3)OC2=O)cc1,34.5
13,C=CCN1C(=O)/C(=C/c2cccc(OCc3ccccc3Cl)c2)SC1=S,-4.4
14,COC(=O)CCN1C(=O)/C(=C/c2ccc(OCc3ccc(Cl)cc3)c(OC)c2)SC1=S,24.7
15,COc1ccc(N=Cc2c(O)n(-c3ccccc3)c(=O)[nH]c2=O)cc1Cl,113
16,COc1ccccc1/C=C1/SC(=O)N(CNc2cccc(Cl)c2)C1=O,9.1
17,CCCOc1cccc(C(=O)Nc2ccc(F)c([N+](=O)[O-])c2)c1,13.4
18,COc1ccc(-c2nn(-c3ccccc3)cc2/C=C2\N=C(c3ccccc3)OC2=O)cc1[N+](=O)[O-],93.8
19,CCOC(=O)C1=C(C)NC(=O)CC1c1ccccc1I (stereo not drawn),-10.7
20,O=C1CC(N2CCN(c3ccccc3)CC2)C(=O)N1c1ccc(I)cc1 (stereo not drawn),-0.8
21,COc1ccc(N(CC(=O)NC(C)c2ccccc2)S(=O)(=O)c2ccc(C)cc2)c(OC)c1 (stereo not drawn),2.3
22,Cc1cc(Cl)ccc1OCC(N)=O,-0.8
23,COc1cccc(OCCn2cc(C=C3C(=O)NC(=S)NC3=O)c3ccccc32)c1,36.6

row,SMILES,displacement [%]
1,CN(C)/C=C1\C(=O)N/C(=C/c2ccc(Br)cc2)C1=O,7.9
2,O=C(COc1ccc(Cl)cc1Br)NNC(=O)c1ccncc1,-4.5
3,O=C(COc1ccccc1[N+](=O)[O-])Nc1ccc2oc(-c3ccccc3Br)nc2c1,5.2
4,Cc1nc(SCC(=O)Nc2nnc(-c3ccccc3)s2)n[nH]1,11.9
5,CC(=O)N=c1cccc(NC(C)=O)n1O,5.8
6,COc1cc(/C=C2\C(=O)NC(=O)N(c3cccc(Br)c3)C2=O)cc(Cl)c1O,4.4
7,COc1ccc(OC)c(N(CC(=O)N/N=C/c2ccc(OC3CSC3)cc2)S(=O)(=O)c2ccccc2)c1,7.5
8,COc1cccc(C(=O)Nc2cc(-c3nc4ccccc4o3)ccc2OC)c1,-29.6
9,C/C(NCc1ccccc1)=C(\C#N)C(=O)NCc1ccccc1,-2.4
10,CCOC(=O)C1=C(C)N=c2s/c(=C\c3ccccc3)c(=O)n2C1c1ccc(Cl)cc1 (stereo not drawn),3.8
11,Oc1c(Br)cc2oc3c(c2c1/C=N/c1ncn[nH]1)CCCC3,8.5
12,Cc1csc(Nc2ccccc2)[n+]1CCO,4.4
13,Cn1c(=O)c(N2CCCCC2)c2c3c(cccc31)C(=O)c1ccccc1-2,147
14,O=c1oc2ccccc2cc1-c1nc(-c2ccc(Cl)c(Cl)c2)cs1,61.2
15,COc1ccc(N(CC(=O)NCc2ccccc2)S(=O)(=O)c2ccc(C)cc2)cc1,-1.4
16,O=C1/C(=C/c2cccc([N+](=O)[O-])c2)SC(=S)N1C1CCS(=O)(=O)C1 (stereo not drawn),2.2
17,CCC(C)(C)C1CCc2c(sc(NC(=O)c3cnccn3)c2C(=O)OC)C1 (stereo not drawn),6.1
18,Cc1cc(/C=C2\C(=O)NC(=O)N(c3ccc4c(c3)OCO4)C2=O)c(C)n1-c1cccc([N+](=O)[O-])c1,52.7
19,CCN(Cc1ccccc1)C(=O)c1ccccc1[N+](=O)[O-],-11.3
20,COc1ccc(CCN=CC2=C(O)CC(c3ccccc3)CC2=O)cc1OC (stereo not drawn),1.2
21,CCC1=NN2C(=N)/C(=C/c3ccc(-c4ccc(F)cc4)o3)C(=O)N=C2S1,69.2
22,CCOc1cc(C2CC(=O)NC(C)=C2C(=O)OC)cc(Br)c1OC (stereo not drawn),10.6
23,CC(NC(=O)c1ccccc1)C12CC3CC(CC(C3)C1)C2 (stereo not drawn),39.3

row,SMILES,displacement [%]
1,COc1ccc(N2C(=O)C3C(c4ccccc4Cl)OC4(C(=O)c5ccccc5C4=O)C3C2=O)c(OC)c1 (stereo not drawn),12.5
2,O=C(N1CCCCC1)C12CC3CCC(CC(C3)C1)C2,6.3
3,Cc1ccsc1/C=C(\C#N)c1nc(-c2cccc([N+](=O)[O-])c2)cs1,147
4,O=C(N/N=C\c1ccc(Cl)c(Cl)c1)c1cnccn1,-7.3
5,COc1ccc(NC(=O)CCN2C(=O)/C(=C/c3cccs3)SC2=S)cc1,82.8
6,Cc1cccc(C(C)C)c1NC(=O)COc1ccc(Cl)cc1Cl,13.3
7,CS(=O)(=O)N(CC(=O)Nc1ccc(Cl)cc1)c1ccc(Br)cc1,3.3
8,O=C(CSCC(=O)Nc1ccccc1)NCc1ccco1,-20.8
9,c1ccc(C2=C(c3ccccc3)N3CCN=C3S2)cc1,6.4
10,COc1cc(C=NN2CCN(Cc3ccc(C)cc3C)CC2)cc(Br)c1O,10.3
11,C/C(=N\NC(=O)c1cc(C23CC4CC(CC(C4)C2)C3)[nH]n1)c1ccc(N)cc1,-8.7
12,C=CCc1ccccc1OCCn1cc(C=C2C(=O)NC(=O)NC2=O)c2ccccc21,-6.7
13,Cc1cc(C(=O)O)ccc1-n1c(C)ccc1C,81.4
14,CN1C(=O)NC(=O)/C(=C/c2cccn2-c2cccc([N+](=O)[O-])c2)C1=O,115
15,NS(=O)(=O)c1ccc(-c2ccc(/C=C3\Sc4ccccc4C3=O)o2)cc1,-71.8
16,COc1cc(OC)c(C=Nc2ccccc2C(=O)Nc2ccccc2)cc1Br,-6
17,O=C1N/C(=N\N=C\c2ccccc2F)SC1Cc1ccccc1[N+](=O)[O-] (stereo not drawn),7.3
18,O=C(c1ccc(Br)cc1)N1CCN(c2nc3ccc([N+](=O)[O-])cc3s2)CC1,3.2
19,O=C(Nc1cccc(Br)c1)c1ccc([N+](=O)[O-])cc1,12.7
20,CCOc1ccc2c(=O)c(-c3nc4ccccc4s3)coc2c1,7.8
21,O=C(Nc1nc(-c2ccc([N+](=O)[O-])cc2)cs1)c1ccc(Cl)cc1,8.7
22,COc1ccc(S(=O)(=O)Nn2cnnc2)cc1,-1
23,O=C(c1ccc(N2CCN(C(=O)c3ccc(F)cc3)CC2)cc1)c1cccc(F)c1,-6.4

row,SMILES,displacement [%]
1,COc1cc([N+](=O)[O-])ccc1-c1ccc(/C=C2/C(=N)N3N=C(C(C)C)SC3=NC2=O)o1,77
2,Cc1cc(NC(=O)c2ccc(Cl)cc2Cl)ccc1NC(=O)c1ccccc1,-2.3
3,CCOc1cc(C(=S)N2CCOCC2)cc(Br)c1OC(=O)c1ccc(Cl)cc1Cl,14.1
4,O=C(/C=C/c1ccc(-c2cccc([N+](=O)[O-])c2)o1)c1ccc(F)cc1,3.4
5,O=C1c2cccc3cccc(c23)C(=O)N1Nc1ccc([N+](=O)[O-])cc1,3.8
6,CC(C)c1ccccc1OCCCN1CCOCC1,-6
7,Cc1ccc(C(=O)N2CCC(Cc3ccccc3)CC2)o1,6.7
8,O=c1/c(=C/c2ccccn2)sc2nc3ccccc3n12,102
9,COc1ccc(Cc2noc(-c3ccccc3C)n2)cc1,-6.7
10,C=CCN1C(=O)/C(=C\c2ccc(OCc3ccccc3Cl)cc2)SC1=S,95.7
11,CCn1c2ccccc2c2cc(NC(=O)Cc3ccc(OC)c(OC)c3)ccc21,-5.2
12,O=C(Nc1ccc(Br)cc1)C1C(c2ccccc2)=C1c1ccccc1,-6.7
13,COc1ccc(NC(=O)CCCOc2ccccc2)c(OC)c1,-3.2
14,O=C(Nc1cccc(-c2nc3cc(Cl)ccc3o2)c1)c1ccc(Cl)cc1,0.2
15,O=C(NCCN1CCOCC1)c1sc2ccccc2c1Cl,-3.6
16,COc1cc(CN=Cc2c(O)n(-c3cc(OC)ccc3OC)c(=O)[nH]c2=O)cc(OC)c1,1.6
17,Cc1cc(/C=C2/NC(=S)NC2=O)c(C)n1-c1cccc(Cl)c1,-12.9
18,O=S1(=O)CCC(NC(=S)SCCOc2ccccc2OCCO)C1 (stereo not drawn),6.3
19,CCOc1cc(C=C2C(=O)NC(=O)NC2=O)ccc1OCc1ccccc1,33.7
20,Cc1cccc(N2C(=O)c3cccc4c(N5CCOCC5)ccc(c34)C2=O)c1,154
21,COc1ccccc1NC(=O)c1ccc(Oc2ccc(C(=O)Nc3ccccc3OC)cc2)cc1,-1.8
22,Cc1nc(-c2ccccc2)c2c(=O)cc[nH]c2n1,15.4
23,N#C/C(=C/c1ccc(Sc2ccccc2)o1)C(=O)Nc1ccccc1,-22.8

row,SMILES,displacement [%]
1,O=C(NCc1ccccc1)C(O)(c1ccc(F)cc1)c1ccc(F)cc1,-12.1
2,O=C(Nc1ccc(N2CCOCC2)cc1)c1ccc(-c2ccc(Cl)cc2Cl)o1,-4.5
3,CCOC(=O)c1c(-c2ccccc2)oc2ccc(OC(=O)c3ccco3)cc12,99.8
4,Cc1nc(C)c(/C(O)=C/c2nc3ccc([N+](=O)[O-])cc3oc2=O)s1,-12
5,COc1cc(/C=N/N2C(=O)C3C4C=CC(CC4)C3C2=O)cc(I)c1O (stereo not drawn),3.3
6,CSc1nc2sc3c(c2c(=O)[nH]1)CCCC3,6.2
7,Cc1ccc(NC(=O)/C(=C/c2ccccc2)c2ccccc2)cc1C,12.1
8,Cc1nc2ccccc2n1C(=O)c1ccco1,-3.1
9,COc1ccccc1N1C(=O)NC(=O)/C(=C\c2cc3ccccc3n2C)C1=O,165
10,COc1cccc(C(=O)Nc2ccc(Cl)c(-c3nc4cc(Cl)ccc4o3)c2)c1,105
11,O=C(Nc1ccccc1C(=O)O)c1ccc(N2C(=O)C3C4C=CC(C4)C3C2=O)cc1 (stereo not drawn),-3.6
12,Cc1cc(C)cc(N=CC2=C(O)CC(c3ccccc3)CC2=O)c1 (stereo not drawn),84.1
13,COC(=O)c1ccc(-n2c(C)cc(C=C3C(=O)NC(=S)NC3=O)c2C)cc1,24.8
14,CN1CCN(c2c([N+](=O)[O-])c(=O)n(C)c3ccccc23)CC1,-4.8
15,O=C(Nc1ccc(I)cc1)/C(=C\c1cccc([N+](=O)[O-])c1)NC(=O)c1cccs1,-0.6
16,CCCOc1ccc(C=C2C(=O)N(C)C(=O)N(C)C2=O)cc1OC,1.3
17,COc1ccc(-c2ccc(/C=C3/C(=O)NC(=O)N(c4ccccc4)C3=O)o2)c([N+](=O)[O-])c1,78.3
18,COc1cc(/C=C(\C#N)c2nc3ccc(C)cc3[nH]2)cc(OC)c1O,-65.6
19,Cc1ccc(N[C@@H]2O[C@H](CO)[C@@H](O)[C@H](O)[C@@H]2O)cc1,11
20,COc1cc(C(=O)Nc2nnc(CC(=O)NCc3ccccc3)s2)cc(OC)c1OC,-14
21,Fc1cc(F)c(F)c(SCCc2ccncc2)c1F,5.9
